High-throughput results (PubChem BioAssay)
Sampled rows, rich in hits. Any-hit rate of the full collection: about 0.26%.
a7 integrin act – activators of alpha7 integrin expression for muscular dystrophy; 350,000 tested, 0.064% active; Potency, µM (series often up to 38.3 µM), without a hit: top-dose activation, hits mostly activators; alpha7betagal myoblasts, beta-gal FDG fluorescence, 48 h;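 further: potency means the concentration at half of the fitted maximal effect; 100% = response of the positive control SU9516; nearly all actives have a fitted effect of over 60% in size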
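alpha7betagal+/- myoblasts (passage 13, 250/well) treated 48 h at 37C with compounds at 1:260 dilution of DMSO stock. Lysed, then beta-galactosidase activity read as FDG fluorescence (ex 480/em 540) after 30 min, with pre-read for autofluorescence.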
CBFb-RUNX1 inh – blocks binding between human CBF-beta and RUNX1 | AlphaScreen CBFb-His/RUNX1-biotin binding, biochemical | Potency, µM (highest dose often 59.8 µM), inactives show top-dose activity, negative = inhibition, most hits filed as inhibitors | 230,000 tested, under 10 active | AID 1477; further: % of control where 0% means no effect
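Compounds were screened at multiple concentrations against a preformed CBF-beta(His)/RUNX1(biotin) complex (30 nM of each) for 15 min at room temperature, followed by 90 min with nickel and streptavidin beads and AlphaScreen reading.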
TCR act – T cell receptor activation; primary human leukocytes, anti-CD3, IL-2 HTRF, 48 h; Potency, µM (top dose mostly 9.22 µM), for inactives: at the highest dose activation of IL-2 secretion, usual class: activators; 330,000 tested, under 10 active; AID 504894; further: % of control where 0% means no effect
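Primary human leukocytes incubated 48 hr with anti-CD3 beads plus compound, without co-stimulation. Secreted IL-2 measured by HTRF (europium cryptate/d2 anti-IL-2 pair, 320 nm excitation, 665 nm emission).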
TSG101-PTAP inh – blocks PTAP/TSG101 interaction to inhibit HIV-1 budding; Q99816; Fluorescence polarization, FITC-PTAP peptide / Tsg101 binding; Potency, µM (titrated, usually from 115 µM), inactives show at the top dose activity change, negative = inhibition, most hits filed as inhibitors; 340,000 tested, under 10 active; AID 493005; active means well fitted inhibition curve with a large enough effect in the main read-out, with a control signal flat, not every such curve was filed as active; inconclusive means small, poorly fitted or top-dose-only effect, or effect the other way, or a change in a side signal; inactive means no such curve, though single readings can be large or run the other way; further: potency means the concentration at half of the fitted maximal effect; % of control where 0% means no effect
Target sequence (Q99816 whole entry, looked up): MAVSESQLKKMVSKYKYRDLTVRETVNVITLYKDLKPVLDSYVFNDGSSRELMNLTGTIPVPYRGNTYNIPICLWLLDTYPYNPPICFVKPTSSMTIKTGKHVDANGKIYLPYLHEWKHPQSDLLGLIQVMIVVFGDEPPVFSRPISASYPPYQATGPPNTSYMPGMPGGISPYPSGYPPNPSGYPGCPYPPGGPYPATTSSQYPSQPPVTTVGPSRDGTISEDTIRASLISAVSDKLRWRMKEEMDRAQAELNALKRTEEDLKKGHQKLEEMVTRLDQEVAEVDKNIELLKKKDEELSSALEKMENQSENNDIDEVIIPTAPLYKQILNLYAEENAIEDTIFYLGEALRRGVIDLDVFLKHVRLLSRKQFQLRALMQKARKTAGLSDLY
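Fluorescence anisotropy tracks displacement of a FITC-tagged PTAP peptide (50 nM) from the Tsg101 binding domain (10 uM), following a 20 min room-temperature incubation at pH 7.5.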
TSHR antag – human thyrotropin receptor antagonism; TSHR-expressing cells, TSH-stimulated cAMP HTRF, 2 h; hits give low values; P16473; 330,000 tested, 0.2% active; AID 504810; activity change, negative = inhibition, % at 11.5 µM;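 active means activity change below a set negative limit, meaning inhibition stronger than a set level, cut at about -70% in these data; inconclusive means activity change between two set negative limits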; further: on the % scale 0 is the no-effect control and ±100 the full control effect
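Cell-based HTRF cAMP assay; TSHR cells + compound, TSH EC80 (4nM final), 2 h, 37 deg C. Lysis with anti-cAMP cryptate and cAMP-d2, 30 min RT, read 665/620 nm.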
MBNL1 CUG block – blocks human MBNL1 binding to CUG repeat RNA. Q9NR56. TR-FRET MBNL1-His/biotin-(CUG)12 binding, 665/545 ratio. Potency, µM (series often up to 57.5 µM), for the others: at the highest dose activity change, negative = inhibition, most hits filed as inhibitors. 280,000 tested, 0.036% active; active means well fitted inhibition curve with a large enough effect in the signal ratio, with a control signal flat, not every such curve was filed as active; inconclusive means small, poorly fitted or top-dose-only effect, or effect the other way, or a change in a side signal; inactive means no such curve, though single readings can be large or run the other way; the % refers to the signal ratio; further: potency means the concentration at half of the fitted maximal effect; on the % scale 0 is the no-effect control and ±100 the full control effect
Target sequence (Q9NR56 whole entry, looked up): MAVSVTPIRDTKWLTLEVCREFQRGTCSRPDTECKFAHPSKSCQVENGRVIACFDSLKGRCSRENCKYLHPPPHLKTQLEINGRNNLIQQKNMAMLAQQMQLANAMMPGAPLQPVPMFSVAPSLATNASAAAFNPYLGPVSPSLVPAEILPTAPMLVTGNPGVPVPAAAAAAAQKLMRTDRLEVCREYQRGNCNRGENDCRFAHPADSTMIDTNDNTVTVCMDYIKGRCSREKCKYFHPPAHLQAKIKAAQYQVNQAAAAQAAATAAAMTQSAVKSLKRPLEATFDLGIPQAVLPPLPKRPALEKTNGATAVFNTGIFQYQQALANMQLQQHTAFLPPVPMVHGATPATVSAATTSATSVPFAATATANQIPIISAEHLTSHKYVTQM
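His-tagged MBNL1 binding to biotinylated (CUG)12 RNA was measured by TR-FRET using terbium anti-His antibody (0.055 ng/ul final) and streptavidin-XL665 (5 nM final). Compounds were titrated 92 nM to 58 uM; 60 min at room temperature.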
* hit, by the source's call; [ ] = remark or other dose. Unless noted, the call rests on the fitted dose curve; in most records, active means well fitted curve in the direction sought with a large enough effect; inconclusive means small, poorly fitted or top-dose-only effect, or another doubt; inactive means no such curve, though single readings can be large; an effect the other way counts as inactive or inconclusive.

Results for CO[C@@H]1COC(=O)[C@H]2CCCN2C(=O)[C@@H](C)COC(=O)[C@H](COCc2ccccc2)NC(=O)C/C=C\[C@H]1C ?
CBFb-RUNX1 inh: 13.4%[13.1 µM]

What do the screens show for `COC(=O)NC(/C=C/c1ccccc1)[C@]1(C(C)=O)CCCC1=O` (stereo partly specified)?
CBFb-RUNX1 inh: 7.4%[13.1 µM]

Results for CN(C(=O)Cc1ccccc1OC(=O)c1ccccc1)c1ccccc1I ?
CBFb-RUNX1 inh: 17.0%

What do the screens show for `CCC1Sc2ccc(S(=O)(=O)CCC(=O)Nc3ccccc3Cl)cc2NC1=O` (stereo unspecified)?
a7 integrin act: inconclusive; TCR act: 6.2%; TSG101-PTAP inh: -5.6%; TSHR antag: -131.3*; MBNL1 CUG block: -19.7%

Results for NC(=O)c1cc2ccccc2o/c1=N/NC(=O)c1cccc(Cl)c1 ?
a7 integrin act: 28.7%; TCR act: -4.9%; TSG101-PTAP inh: -4.9%; TSHR antag: -78.5*; MBNL1 CUG block: 12.6%

Results for CN(C#N)c1nccc(-c2cccs2)n1 ?
a7 integrin act: 11.2µM*; CBFb-RUNX1 inh: -1.2%; TCR act: 2.8%; TSG101-PTAP inh: -0.8%; TSHR antag: 1.0; MBNL1 CUG block: 18.4%

How did COCCNC(=O)C1(C(F)(F)F)C/C(=C/CCO)CCCO1 (stereo unspecified) do in these assays?
CBFb-RUNX1 inh: 7.8%

What do the screens show for `O=C(Nc1cccc(S(=O)(=O)N2CCCCC2)c1)c1ccc2c(=O)n3c(nc2c1)CCCCC3`?
a7 integrin act: -19.3%; CBFb-RUNX1 inh: 10.7%; TCR act: 0.1%[46.1 µM]; TSG101-PTAP inh: -2.1%; TSHR antag: -77.4*; MBNL1 CUG block: -16.2%

How did CC(C)(C)OC(=O)N1CCC[C@H]1C(O)(c1ccccc1)c1ccccc1 do in these assays?
CBFb-RUNX1 inh: -8.0%

How did c1ccc(-c2cccs2)nc1 do in these assays?
a7 integrin act: 13.0%; CBFb-RUNX1 inh: 3.4%; TCR act: -8.2%; TSG101-PTAP inh: -1.6%; TSHR antag: 5.8; MBNL1 CUG block: 5.5%

Results for CCCN1CCCC(c2cccc(S(C)(=O)=O)c2)C1 (stereo unspecified) ?
CBFb-RUNX1 inh: 9.4%

How did CCOC(=O)c1sc(NC(=O)CSc2n[nH]c(-c3ccncc3)n2)c(C#N)c1C do in these assays?
a7 integrin act: 18.1%; CBFb-RUNX1 inh: 2.4%; TCR act: 5.2%; TSG101-PTAP inh: -7.7%; TSHR antag: -74.5*; MBNL1 CUG block: -3.7%

How did O=C(Nc1ccc(Oc2ccc(Cl)cc2)c(Cl)c1)c1cc(I)cc(I)c1O do in these assays?
TCR act: -0.9%; TSG101-PTAP inh: -0.3%; TSHR antag: -93.8*; MBNL1 CUG block: -6.0%

Results for O=C(NCCC1=CCCCC1)C(=O)NCC1OCCCN1S(=O)(=O)c1ccc(F)cc1 (stereo unspecified) ?
a7 integrin act: 5.3%; CBFb-RUNX1 inh: -13.5%; TCR act: 5.7%; TSG101-PTAP inh: 0.9%; TSHR antag: -22.0; MBNL1 CUG block: -3.1%

Results for COc1cc(OC)c(NC(=O)Cn2cnc3sc(C)c(S(=O)(=O)N4CCOCC4)c3c2=O)cc1Cl ?
a7 integrin act: 14.7%; TCR act: 1.9%; TSG101-PTAP inh: -6.1%; TSHR antag: -97.2*; MBNL1 CUG block: -7.8%

How did Cn1c(CNC(=O)c2ccc(Cl)cc2)nnc1SCC(=O)NC1CCCC1 do in these assays?
a7 integrin act: 11.2%; TCR act: -1.9%; TSG101-PTAP inh: -8.1%; TSHR antag: -98.1*; MBNL1 CUG block: -1.4%

Results for CCN(C(=O)c1cc2c(=O)n3ccccc3nc2n1C)C1CCCCC1 ?
a7 integrin act: -3.4%; TCR act: -5.1%; TSG101-PTAP inh: -3.0%; TSHR antag: -122.7*; MBNL1 CUG block: inconclusive

What do the screens show for `O=C(NCCc1ccccc1)c1cc2ccccc2oc1=O`?
a7 integrin act: -2.4%; TCR act: 6.8%; TSG101-PTAP inh: -1.6%; TSHR antag: -118.1*; MBNL1 CUG block: -0.3%

What do the screens show for `CSCC[C@H](NC(=O)CNC(=O)CNC(=O)[C@H](CO)NC(=O)[C@H](CCCNC(=N)N)NC(=O)[C@H](CO)NC(=O)[C@H](CC(C)C)NC(=O)[C@H](CC(C)C)NC(=O)CNC(=O)[C@H](C)NC(=O)[C@H](CC(C)C)NC(=O)[C@H](CCCNC(=N)N)NC(=O)[C@H](Cc1cnc[nH]1)NC(=O)[C@@H](NC(=O)[C@@H](N)C(C)C)[C@@H](C)O)C(=O)N[C@H](C(=O)N[C@@H](CCCCN)C(=O)N[C@@H](CO)C(=O)N[C@@H](CC(N)=O)C(=O)N[C@@H](Cc1ccccc1)C(=O)N[C@H](C(=O)N1CCC[C@H]1C(=O)N[C@H](C(=O)N[C@@H](CC(N)=O)C(=O)N[C@H](C(=O)NCC(=O)N[C@@H](CO)C(=O)N[C@@H](CCCCN)C(=O)N[C@@H](C)C(=O)N[C@@H](Cc1ccccc1)C(N)=O)C(C)C)[C@@H](C)O)C(C)C)C(C)C`?
CBFb-RUNX1 inh: 14.9%

Results for Cc1ccc(Oc2cc(NC(=O)CCCn3nc([N+](=O)[O-])cc3C)cc([N+](=O)[O-])c2)cc1 ?
a7 integrin act: -26.3%; CBFb-RUNX1 inh: -18.5%; TCR act: 6.1%[46.1 µM]; TSG101-PTAP inh: -2.3%; TSHR antag: -70.5*

What do the screens show for `CN1C2CC(OC(=O)[C@H](CO)c3ccccc3)CC1C1OC12` (stereo partly specified)?
TSHR antag: -13.4

How did N#Cc1ccccc1OCC(O)CNCCNC(=O)Nc1ccccc1 (stereo unspecified) do in these assays?
CBFb-RUNX1 inh: 10.3%

Results for COc1ccccc1NC(=O)c1csc2c1CCCC2 ?
a7 integrin act: -15.5%; CBFb-RUNX1 inh: 11.6%; TCR act: 0.2%; TSG101-PTAP inh: -1.0%; TSHR antag: -3.5; MBNL1 CUG block: -4.1%
